Among the data in PubChem BioAssay are composite z-score, composite Z-score and z-score values, retold here.

One test addresses Albumin (Bos taurus) (UniProt P02769). Put plainly: compounds binding labelled BSA control protein – biochemical, small-molecule microarray, Alexa647 label, 635/667 nm fluorescence, artefact control for SMM control protein annotation, profiling panel (AID 1118).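 Further: score merges 667 nm emission intensity and signal-to-noise per printed compound spot.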 The conditions noted are these: BSA-A647 binding, fluorescence 635 nm, higher = more signal.
Test [1] can be described thus: probe aXIP binding to arrayed compounds – biochemical, NeuroSMM set, 635/667 nm fluorescence, primary screen (AID 1119).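 Further: probe is the protein aXip251-270 applied at 1 µg/mL to compound-printed slides; binding of probe to printed compounds measured as 667 nm fluorescence plus signal to noise.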 The note with it: small-molecule microarray, higher = more signal, called active from +8 up or from −8 down.
A short description of test [2]: probe aNOTCH3 binding on compound microarray – biochemical, small-molecule microarray, 635/667 nm fluorescence, primary screen (AID 1120).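 Further: probe is a biotin-tagged antibody raised against NOTCH3 rather than NOTCH3 protein; score merges spot fluorescence near 667 nm with spot signal to noise.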 The conditions noted are these: higher = more signal.
Test [3] can be described thus: probe aNOTCH2 binding on compound microarray – biochemical, small-molecule microarray, 635/667 nm fluorescence, primary screen (AID 1121).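 Further: score merges feature fluorescence read at 667 nm with its signal to noise.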 The conditions noted are these: higher = more signal.
Test [4] concerns the target Carbonic anhydrase 2 (Homo sapiens) (UniProt P00918). The test can be described thus: compounds binding carbonic anhydrase 2 – biochemical, small-molecule microarray, Alexa647-labelled CAII, profiling panel (AID 1122). The conditions noted are these: CAII-A647 binding fluorescence, higher = more signal.
Test [5] can be described thus: COS7 lysate on small-molecule microarray, probe aHis, 635 nm (AID 1123).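 Further: z-score combines 667nm fluorescence intensity with signal-to-noise per printed compound spot.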 The conditions noted are these: COS7 cell lysate, fluorescence, higher = more signal.
Test [6] can be described thus: probe aLAP1 signal on lysate-treated microarray – cell lysate, small-molecule microarray, COS7 lysate, primary screen (AID 1124).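 Further: lysate comes from COS7 cells expressing LAP1 and is applied at 0.3 µg/mL; score merges spot fluorescence near 667 nm with signal-to-noise over triplicate slides.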 The note with it: probe aLAP1, fluorescence, higher = more signal.
For another test, the system named is Sam68 (KHDRBS1). The test can be described thus: compounds binding KHDRBS1 protein – biochemical, small-molecule microarray, 635 nm fluorescence, primary screen (AID 1125).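 Further: score merges 667 nm channel intensity with signal to noise over triplicate slides.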 The conditions noted are these: higher = more signal.
For test [7], the system named is Chordin-like protein 2 (CHRDL2). The test can be described thus: compounds binding chordin-like 2 – biochemical, small-molecule microarray, 635 nm fluorescence, primary screen (AID 1126).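 Further: printed compound slides probed with Chrdl2 protein at 4 µg/mL for 1 h at 4 C; score merges 667 nm emission intensity with signal to noise over three replicate slides.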 The note with it: fluorescence 635 nm, higher = more signal.
The target in test [8] is Concanavalin-A (Canavalia ensiformis) (UniProt P02866). Put plainly: compounds binding concanavalin A lectin – biochemical, small-molecule microarray, Alexa647 label, 635 nm, artefact control for SMM control protein annotation, primary screen (AID 1127).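 Further: z combines 667 nm emission intensity with signal-to-noise across three replicate slides.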 The conditions noted are these: ConA-A647 binding fluorescence, higher = more signal.
Concanavalin-A (Canavalia ensiformis), sequence (P02866 whole entry, looked up): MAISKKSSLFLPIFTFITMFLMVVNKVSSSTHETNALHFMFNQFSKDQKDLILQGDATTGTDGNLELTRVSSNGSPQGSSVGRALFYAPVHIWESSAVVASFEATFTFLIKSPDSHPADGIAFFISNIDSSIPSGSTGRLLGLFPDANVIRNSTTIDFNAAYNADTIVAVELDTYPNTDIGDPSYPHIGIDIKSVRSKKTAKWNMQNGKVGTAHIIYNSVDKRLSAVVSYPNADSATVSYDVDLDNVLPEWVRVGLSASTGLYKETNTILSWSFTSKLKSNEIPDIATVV
A short description of test [9]: compounds binding Alexa647 anti-His antibody – biochemical, small-molecule microarray, 635 nm fluorescence, artefact control for SMM control protein annotation, primary screen (AID 1128).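 Further: score merges feature fluorescence with signal-to-noise for each printed compound spot.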 The note with it: higher = more signal.
Test [10] concerns Human papillomavirus type 1a E7 protein (residues 1-88). The test can be described thus: HPV1a E7 small-molecule binders, primary screen, biochemical, small-molecule microarray, residues 1-88, 635 nm (AID 1129). The note with it: small-molecule microarray binding, fluorescence 635 nm; higher = more signal.
In test [11] the target is Focal adhesion kinase 1 (Homo sapiens) (UniProt Q05397). The test can be described thus: PTK2 protein binding on printed compound slides – biochemical, small-molecule microarray, 635/667 nm fluorescence, BSA, DTT, primary screen (AID 1130).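 Further: composite of spot emission at 667 nm and signal to noise over triplicate slides.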 The conditions noted are these: 635 nm fluorescence, higher = more signal.
Focal adhesion kinase 1 (Homo sapiens), sequence (Q05397 whole entry, looked up): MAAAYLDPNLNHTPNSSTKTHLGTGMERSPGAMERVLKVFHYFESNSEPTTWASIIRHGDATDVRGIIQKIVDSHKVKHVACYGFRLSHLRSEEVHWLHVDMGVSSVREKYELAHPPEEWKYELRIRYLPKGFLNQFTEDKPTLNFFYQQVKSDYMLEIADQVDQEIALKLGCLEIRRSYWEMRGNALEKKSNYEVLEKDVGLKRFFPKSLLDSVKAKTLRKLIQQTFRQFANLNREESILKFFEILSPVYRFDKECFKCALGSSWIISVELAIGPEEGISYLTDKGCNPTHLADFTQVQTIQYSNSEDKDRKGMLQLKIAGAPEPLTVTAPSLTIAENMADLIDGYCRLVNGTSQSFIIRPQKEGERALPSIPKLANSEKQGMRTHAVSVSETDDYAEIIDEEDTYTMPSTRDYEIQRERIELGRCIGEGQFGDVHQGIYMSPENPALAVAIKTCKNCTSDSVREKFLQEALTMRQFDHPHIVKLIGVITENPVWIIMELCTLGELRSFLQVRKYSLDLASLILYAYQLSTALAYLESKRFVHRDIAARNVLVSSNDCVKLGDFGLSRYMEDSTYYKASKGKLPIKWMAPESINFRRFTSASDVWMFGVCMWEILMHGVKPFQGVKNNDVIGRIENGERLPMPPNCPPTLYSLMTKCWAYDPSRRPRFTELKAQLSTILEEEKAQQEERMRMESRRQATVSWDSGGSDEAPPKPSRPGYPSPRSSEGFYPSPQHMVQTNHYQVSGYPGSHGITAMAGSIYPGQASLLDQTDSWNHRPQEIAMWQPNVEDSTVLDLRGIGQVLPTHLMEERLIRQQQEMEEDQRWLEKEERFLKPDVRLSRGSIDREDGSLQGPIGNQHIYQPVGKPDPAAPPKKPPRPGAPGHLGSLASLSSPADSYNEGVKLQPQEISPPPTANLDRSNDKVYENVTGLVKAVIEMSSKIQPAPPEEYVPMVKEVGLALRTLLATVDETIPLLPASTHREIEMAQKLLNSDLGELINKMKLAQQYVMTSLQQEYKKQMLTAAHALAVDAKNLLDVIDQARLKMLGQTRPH
Test [12] deals with Fibrinogen (Alexa647-labelled). The test can be described thus: Alexa647-fibrinogen binding to printed small molecules – biochemical, small-molecule microarray, 635/667 nm fluorescence, artefact control for SMM control-protein annotation, profiling panel (AID 1131).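 Further: z-score merges 667 nm fluorescence with per-spot signal-to-noise over triplicate slides.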 The conditions noted are these: fibrinogen-A647 binding fluorescence, higher = more signal.
Test [13] deals with Follistatin (Homo sapiens) (UniProt P19883). Put plainly: FST protein binding to printed compounds – biochemical, small-molecule microarray, 635/667 nm fluorescence, primary screen (AID 1132). The conditions noted are these: 635 nm fluorescence, higher = more signal.
Follistatin (Homo sapiens), sequence (P19883 whole entry, looked up): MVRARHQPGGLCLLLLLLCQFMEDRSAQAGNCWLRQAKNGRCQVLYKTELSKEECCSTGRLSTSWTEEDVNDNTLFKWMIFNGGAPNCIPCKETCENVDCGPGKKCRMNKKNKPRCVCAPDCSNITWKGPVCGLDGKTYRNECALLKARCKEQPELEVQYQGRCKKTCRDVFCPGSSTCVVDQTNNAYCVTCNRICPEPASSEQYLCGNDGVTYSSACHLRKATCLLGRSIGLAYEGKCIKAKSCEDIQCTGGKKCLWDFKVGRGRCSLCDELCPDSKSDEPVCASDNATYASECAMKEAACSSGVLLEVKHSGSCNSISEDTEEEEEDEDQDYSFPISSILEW
The target in test [14] is Fibroblast growth factor 2 (Homo sapiens) (UniProt P09038). Put plainly: basic fibroblast growth factor binding to printed compounds – biochemical, small-molecule microarray, 635/667 nm fluorescence, primary screen (AID 1133). The note with it: FGF2, fluorescence 635/667, higher = more signal.
Fibroblast growth factor 2 (Homo sapiens), sequence (P09038 whole entry, looked up): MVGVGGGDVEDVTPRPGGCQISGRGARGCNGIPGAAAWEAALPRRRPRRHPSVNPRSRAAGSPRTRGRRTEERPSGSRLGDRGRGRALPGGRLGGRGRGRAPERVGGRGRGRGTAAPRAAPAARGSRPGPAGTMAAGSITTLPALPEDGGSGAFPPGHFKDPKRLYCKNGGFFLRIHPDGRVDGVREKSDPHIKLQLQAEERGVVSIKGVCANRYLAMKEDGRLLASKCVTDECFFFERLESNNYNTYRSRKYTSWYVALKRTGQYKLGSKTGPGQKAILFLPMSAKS
Test [15] in a line: JC-1 mitochondrial potential readout, lung cancer cells – cell-based, A549, JC-1 fluorescence, basal, 24 h, 100 nL, profiling panel (AID 1138).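 Further: A549 lung adenocarcinoma cells under basal conditions with no added stimulus; test concentration not given here.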 The conditions noted are these: higher = more signal.
The next test has as its system Lefty1. Put plainly: Lefty1 protein binding to printed compounds – biochemical, small-molecule microarray, 635/667 nm fluorescence, primary screen (AID 1139). The conditions noted are these: fluorescence 635/667, higher = more signal.
The test system of test [16] is wheat germ agglutinin (Triticum aestivum), Alexa647-labelled. The test can be described thus: Alexa647-WGA lectin binding to printed small molecules – biochemical, small-molecule microarray, 635/667 nm fluorescence, artefact control for SMM control-protein annotation, profiling panel (AID 1140).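 Further: score merges 667 nm feature emission with signal to noise over triplicate slides.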 The note with it: WGA-A647 binding, 635 nm fluorescence, higher = more signal.

Test [17] concerns the target Luciferin 4-monooxygenase (Photinus pyralis) (UniProt P08659). Put plainly: inhibition of purified Photinus pyralis luciferase – biochemical, luminescence, purified enzyme, 2006 set, primary screen (AID 1141).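 Further: cell-free assay with purified firefly luciferase at 100 ng per well in PBS; test concentration not given here.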 The conditions noted are these: purified firefly luciferase, SteadyGlo luminescence, 30 min; higher = more signal, called active from +8 up or from −8 down.

The structures appear in SMILES notation. Calls of active or inactive are those of the source.

Albumin (Bos taurus), sequence (P02769 whole entry, looked up): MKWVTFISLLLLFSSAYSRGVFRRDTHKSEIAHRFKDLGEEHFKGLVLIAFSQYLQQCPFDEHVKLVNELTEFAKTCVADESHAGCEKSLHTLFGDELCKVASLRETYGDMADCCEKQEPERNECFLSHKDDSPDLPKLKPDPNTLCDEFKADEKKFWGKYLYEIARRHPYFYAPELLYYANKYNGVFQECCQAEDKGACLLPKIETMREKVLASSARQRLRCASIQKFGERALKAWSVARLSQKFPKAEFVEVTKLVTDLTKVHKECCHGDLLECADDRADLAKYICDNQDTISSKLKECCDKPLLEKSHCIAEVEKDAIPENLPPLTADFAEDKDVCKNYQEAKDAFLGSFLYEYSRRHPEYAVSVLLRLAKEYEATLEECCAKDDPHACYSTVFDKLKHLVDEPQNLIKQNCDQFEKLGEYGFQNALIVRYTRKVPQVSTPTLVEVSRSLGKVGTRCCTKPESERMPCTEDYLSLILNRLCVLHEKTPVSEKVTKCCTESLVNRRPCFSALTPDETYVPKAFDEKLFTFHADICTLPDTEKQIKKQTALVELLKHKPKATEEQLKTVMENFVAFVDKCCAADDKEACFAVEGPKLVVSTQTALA
Luciferin 4-monooxygenase (Photinus pyralis), sequence (P08659 whole entry, looked up): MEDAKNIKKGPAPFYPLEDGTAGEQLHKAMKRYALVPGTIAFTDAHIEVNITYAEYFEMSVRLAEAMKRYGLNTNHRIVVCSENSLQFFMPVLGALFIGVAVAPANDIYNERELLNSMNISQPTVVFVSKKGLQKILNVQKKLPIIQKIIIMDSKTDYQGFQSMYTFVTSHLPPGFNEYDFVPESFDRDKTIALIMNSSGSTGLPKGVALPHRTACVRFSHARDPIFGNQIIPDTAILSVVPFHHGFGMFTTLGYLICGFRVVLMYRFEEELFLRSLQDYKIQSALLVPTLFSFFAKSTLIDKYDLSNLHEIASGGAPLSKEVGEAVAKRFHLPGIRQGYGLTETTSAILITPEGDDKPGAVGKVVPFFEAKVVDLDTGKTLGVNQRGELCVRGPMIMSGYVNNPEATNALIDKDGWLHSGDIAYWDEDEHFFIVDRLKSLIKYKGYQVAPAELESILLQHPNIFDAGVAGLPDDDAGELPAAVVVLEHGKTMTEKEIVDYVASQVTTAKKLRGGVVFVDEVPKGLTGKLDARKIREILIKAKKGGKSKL

As to `COc1ccc([Si](C)(C)[C@@H]2[C@@H](CC(=O)N3Cc4ccccc4C[C@H]3CO)O[C@]3(C(=O)N(Cc4ccc(N5CCOC5=O)cc4)c4ccccc43)[C@H]2C)cc1`, the composite z-score in the test with Albumin (Bos taurus) is -0.289; in test [2], 0.0803; in [3], -0.128; in test [4], 0.624; in [5], 1.12; in [6] it was 0.313. In addition, the composite z-score is 1.27 with Sam68 (KHDRBS1); 1.26 in test [7]; 1.16 in test [8]; 1.74 in [9]; 0.986 in [10]; 0.239 in test [11]. Moreover, the composite z-score was found to be 0.55 in test [12]; 1.32 in test [13]; 1.49 in test [14]; 1.53 in the test with Lefty1; 0.914 in test [16]. The composite Z-score in [1] was 1.54 (inactive). Also, the z-score in test [15] is 0.138; in test [17], -0.912 (inactive).
As to `CN(C)CCCC[C@@H]1NC(=O)[C@@H]2C[C@H](C(=O)NCCCCCN)[C@H](c3cccc(OCCO)c3)N2C1=O`, the composite z-score is 0.49 with Albumin (Bos taurus); 0.423 in test [2]; -0.14 in test [3]; 0.727 in test [4]; 0.482 in [5]; 1.27 in [6]. For the same compound, the composite z-score with Sam68 (KHDRBS1) is 1.33; in test [7], 0.495; in test [8] it was 1.21; in test [9], 2.76; in test [10], 1.05; in test [11] it was -0.155. The composite z-score was determined as 0.851 in [12]; 1.08 in test [13]; 1.25 in test [14]; 0.908 in the test with Lefty1; 0.632 in test [16]. The composite Z-score in [1] is 0.932 (inactive). Further, the z-score in test [15] is 2.13; in test [17] it was -1.6 (inactive).
`COCCn1c(C(=O)N(C)C)cc2c1C[C@H]1CN(C(=O)c3ccccc3)[C@@](Cc3ccc(OC)cc3)(C(=O)OC)[C@@H]21`: the composite z-score with Albumin (Bos taurus) is 0.507; in test [2], 0.32; in [3] it was 0.0323; in [4] it was 0.659; in test [5] it was 2.94; in test [6], 0.294. Further, the composite z-score is 0.914 in the test with Sam68 (KHDRBS1); -0.545 in test [7]; 0.732 in test [8]; 1.59 in test [9]; 1.04 in [10]; 0.585 in test [11]. Further, the composite z-score was 0.837 in test [12]; 0.571 in [13]; -0.226 in test [14]; -0.201 in the test with Lefty1; 0.94 in test [16]. Besides, the composite Z-score in [1] was -0.0775 (inactive). For the same compound, the z-score in test [15] is 1.66; in test [17], 0.75 (inactive).
As for `O=C(O)[C@H](Cc1ccccc1)n1cc(C2(O)CCCCC2)nn1`, the composite z-score with Albumin (Bos taurus) was 0.568; in test [2] it was 0.0191; in test [3], -0.147; in [4], 0.54; in test [5], 1.46; in test [6], 0.0496. The composite z-score in the test on Sam68 (KHDRBS1) is 1.01; in [7], -0.0151; in test [8], 0.463; in [9], 0.689; in test [10] it was 0.357; in test [11], 0.736. Moreover, the composite z-score in test [12] worked out at 0.52; in test [13], 0.142; in test [14], 0.278; in the test with Lefty1, 0.676; in [16] it was 0.0402. For the same compound, in [1], the composite Z-score was 0.217 (inactive). The z-score in test [15] was -0.141; in test [17], -0.0102 (inactive).
For `CCCCC(O)C1C=CC2C(=O)N(c3ccccc3)C(=O)C2N1Nc1ccc(C#N)cc1` (stereo not given), the composite z-score with Albumin (Bos taurus) came to 0.859; in test [2], 0.426; in test [3], 0.349; in test [4], 0.721; in [5], 2.68; in [6] it was 1.23. The composite z-score is 1.17 in the test with Sam68 (KHDRBS1); -0.0433 in test [7]; 0.778 in [8]; 0.584 in test [9]; 1.13 in test [10]; 0.764 in [11]. In addition, the composite z-score in test [12] was 0.981; in test [13], 0.0191; in [14] it was 0.0696; with Lefty1, -0.295; in [16], 0.819. Also, the composite Z-score in test [1] is 0.22 (inactive). Further, the z-score in [15] was 0.0808; in test [17], -1.45 (inactive).
On to `COc1ccc([Si](C)(C)[C@H]2[C@H](CCO)O[C@@]3(C(=O)N(Cc4ccc(NC(=O)[C@H](C)O)cc4)c4ccccc43)[C@@H]2C)cc1`, for which the composite z-score was 0.494 with Albumin (Bos taurus); 0.0643 in [2]; -0.164 in test [3]; 0.488 in [4]; 1.9 in [5]; 0.0861 in test [6]. The composite z-score with Sam68 (KHDRBS1) is 1.32; in [7], 0.101; in test [8], 0.897; in test [9] it was 1.4; in test [10], 1.23; in test [11] it was 0.382. Besides, the composite z-score came out at 0.68 in [12]; 0.728 in [13]; 0.634 in test [14]; 0.568 in the test on Lefty1; 0.355 in test [16]. Also, in [1], the composite Z-score is 0.515 (inactive). In addition, the z-score in test [15] is -1.45; in [17] it was -0.234 (inactive).
